Assay results from PubChem BioAssay (NCATS).
A number with no mark means an inactive call. Inconclusive results are not listed. The list shows a part of the results. A call without a number means that no potency is given here. Activity calls are given as the source filed them. Unless noted, calls come from the whole dose curve; as a rule, active = well fitted curve in the direction sought with a large enough effect; inconclusive = small, poorly fitted or top-dose-only effect, or another doubt; inactive = no such curve, though single readings can be large; an effect the other way counts as inactive or inconclusive.

Experiments:
[1] = biological target: Cytochrome P450 3A4 (Homo sapiens) (UniProt P08684); assay: qHTS Assay for Activators of Cytochrome P450 3A4 (AID 885); note: nearly all actives have a fitted effect of over 65% in size
Sequence of Cytochrome P450 3A4 (Homo sapiens) (P08684 whole entry, looked up): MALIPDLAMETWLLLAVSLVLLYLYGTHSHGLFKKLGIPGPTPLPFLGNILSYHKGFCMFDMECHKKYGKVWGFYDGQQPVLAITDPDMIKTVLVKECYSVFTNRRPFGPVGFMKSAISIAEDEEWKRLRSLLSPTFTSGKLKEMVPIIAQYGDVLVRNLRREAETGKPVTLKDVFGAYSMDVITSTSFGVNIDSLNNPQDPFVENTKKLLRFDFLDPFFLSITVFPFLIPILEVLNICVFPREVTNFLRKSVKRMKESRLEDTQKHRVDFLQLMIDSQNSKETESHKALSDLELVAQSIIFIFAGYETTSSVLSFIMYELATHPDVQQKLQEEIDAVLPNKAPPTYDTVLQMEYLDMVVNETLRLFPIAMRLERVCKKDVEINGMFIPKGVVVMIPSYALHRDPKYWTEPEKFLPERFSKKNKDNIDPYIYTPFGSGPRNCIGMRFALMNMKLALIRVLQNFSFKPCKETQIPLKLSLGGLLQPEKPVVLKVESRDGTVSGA
Summary of the method: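 Activators are scored by enhanced luminescence from CYP3A4 conversion of luciferin-PPXE (25uM, equal to KM) to luciferin, after 60 min at RT with an NADPH-regenerating system.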

[2] = biological target: Estrogen receptor (Homo sapiens) (UniProt P03372); assay: qHTS assay for small molecule antagonists of estrogen receptor alpha signaling (AID 588513; active = well fitted curve in the direction sought with a large enough effect in the signal ratio, with a control signal flat, not every such curve was filed as active; the % refers to the signal ratio)
Sequence of Estrogen receptor (Homo sapiens) (P03372 whole entry, looked up): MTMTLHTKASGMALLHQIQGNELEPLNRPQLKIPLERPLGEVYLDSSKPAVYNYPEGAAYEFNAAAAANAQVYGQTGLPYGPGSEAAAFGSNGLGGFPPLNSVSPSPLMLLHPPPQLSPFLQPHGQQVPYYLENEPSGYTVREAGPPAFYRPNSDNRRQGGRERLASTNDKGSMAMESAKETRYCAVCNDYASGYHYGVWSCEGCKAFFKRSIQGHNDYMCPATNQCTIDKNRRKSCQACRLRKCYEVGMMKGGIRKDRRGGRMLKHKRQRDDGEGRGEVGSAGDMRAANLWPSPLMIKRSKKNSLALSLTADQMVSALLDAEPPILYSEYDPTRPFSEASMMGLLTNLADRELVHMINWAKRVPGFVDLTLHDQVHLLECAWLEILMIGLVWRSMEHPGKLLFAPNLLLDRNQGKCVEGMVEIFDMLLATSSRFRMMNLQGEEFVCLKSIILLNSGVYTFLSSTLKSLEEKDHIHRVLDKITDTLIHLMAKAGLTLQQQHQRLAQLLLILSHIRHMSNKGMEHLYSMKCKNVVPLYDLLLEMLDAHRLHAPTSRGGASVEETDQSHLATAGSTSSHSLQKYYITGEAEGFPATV
Summary of the method: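 Antagonist mode: inhibition of 0.5 nM 17-beta-estradiol-driven beta-lactamase reporter in HEK 293 ER-alpha-UAS-bla cells, 18 h at 37C, CCF4 readout after 2 h at RT. Normalised to estradiol and DMSO; titration fitted to Hill.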

[3] = biological target: Bile acid receptor (Homo sapiens) (UniProt Q96RI1); assay: qHTS assay for small molecule antagonists of farnesoid X receptor signaling (AID 588526; calls by dose curve)
Sequence of Bile acid receptor (Homo sapiens) (Q96RI1 whole entry, looked up): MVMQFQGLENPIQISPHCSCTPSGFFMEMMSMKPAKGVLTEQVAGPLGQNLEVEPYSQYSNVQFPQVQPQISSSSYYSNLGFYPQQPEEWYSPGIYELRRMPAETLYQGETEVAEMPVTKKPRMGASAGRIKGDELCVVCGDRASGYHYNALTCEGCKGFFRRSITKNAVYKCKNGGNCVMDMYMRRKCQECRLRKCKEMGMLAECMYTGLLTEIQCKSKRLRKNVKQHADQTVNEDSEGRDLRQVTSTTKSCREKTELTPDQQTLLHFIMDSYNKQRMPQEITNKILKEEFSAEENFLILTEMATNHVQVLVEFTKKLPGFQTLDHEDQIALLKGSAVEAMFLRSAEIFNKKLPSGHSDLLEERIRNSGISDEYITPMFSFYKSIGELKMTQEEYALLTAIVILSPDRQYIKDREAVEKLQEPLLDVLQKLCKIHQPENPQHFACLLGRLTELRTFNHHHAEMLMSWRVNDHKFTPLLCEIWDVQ
Summary of the method: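 Beta-lactamase reporter antagonist mode: HEK293T FXR-UAS-bla cells, titrated compound, CDCA stimulation, 16 h 37 C, CCF4 dye 2 h RT. Data normalized to CDCA 50 uM and DMSO; Hill-fit IC50.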

[4] = biological target: Bile acid receptor (Homo sapiens) (UniProt Q96RI1); assay: qHTS assay for small molecule agonists of farnesoid X receptor signaling (AID 588527; calls by dose curve; note: series mostly up to about 77 µM); settings: HEK293T FXR-UAS-bla, beta-lactamase ratio, 16 h; hits give high values
Summary of the method: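 Read-out: beta-lactamase reporter fluorescence with CCF4 substrate in GeneBLAzer FXR-UAS-bla HEK293T cells, after 16 h compound exposure at 37 C. Response scaled between DMSO basal (0%) and chenodeoxycholic acid at 100 uM (100%).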

[5] = biological target: Androgen receptor (Homo sapiens) (UniProt P10275); assay: qHTS assay for small molecule agonists of androgen receptor signaling (AID 588515; active = well fitted curve in the direction sought with a large enough effect in the signal ratio, with a control signal flat; the % refers to the signal ratio); settings: AR-UAS-bla HEK293, beta-lactamase ratio, agonist 16 h; hits give high values
Sequence of Androgen receptor (Homo sapiens) (P10275 whole entry, looked up): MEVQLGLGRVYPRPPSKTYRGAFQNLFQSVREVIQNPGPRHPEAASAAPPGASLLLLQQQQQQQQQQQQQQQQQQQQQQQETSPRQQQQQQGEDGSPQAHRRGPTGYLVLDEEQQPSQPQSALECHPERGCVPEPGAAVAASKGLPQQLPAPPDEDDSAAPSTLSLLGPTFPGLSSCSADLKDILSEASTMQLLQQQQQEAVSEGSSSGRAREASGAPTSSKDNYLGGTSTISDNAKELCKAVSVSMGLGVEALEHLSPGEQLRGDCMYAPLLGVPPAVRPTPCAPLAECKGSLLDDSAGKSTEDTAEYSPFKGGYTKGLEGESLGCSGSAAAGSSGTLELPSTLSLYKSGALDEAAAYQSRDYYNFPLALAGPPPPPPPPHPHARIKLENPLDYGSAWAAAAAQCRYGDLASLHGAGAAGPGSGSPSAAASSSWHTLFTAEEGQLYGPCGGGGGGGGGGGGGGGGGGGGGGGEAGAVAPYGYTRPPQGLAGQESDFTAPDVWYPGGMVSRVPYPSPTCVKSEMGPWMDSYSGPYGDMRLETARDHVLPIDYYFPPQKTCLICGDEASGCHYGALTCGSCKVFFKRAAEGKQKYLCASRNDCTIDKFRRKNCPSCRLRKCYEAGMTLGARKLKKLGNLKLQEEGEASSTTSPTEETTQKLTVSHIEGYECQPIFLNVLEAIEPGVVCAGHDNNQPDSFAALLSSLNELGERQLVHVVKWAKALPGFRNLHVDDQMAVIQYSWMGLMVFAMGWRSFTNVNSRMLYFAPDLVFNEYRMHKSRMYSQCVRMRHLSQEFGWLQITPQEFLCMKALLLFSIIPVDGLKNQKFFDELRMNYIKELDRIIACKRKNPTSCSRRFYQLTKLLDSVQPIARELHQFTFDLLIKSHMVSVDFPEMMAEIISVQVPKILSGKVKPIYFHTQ
Summary of the method: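 Stimulation of an AR-responsive β-lactamase reporter in GripTite HEK293 cells was measured after 16 h compound exposure at 37 °C, via CCF4 fluorescence after 2 h RT. EC50 from Hill fits, normalized to R1881 at 30 nM.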

[6] = Confirmation and Secondary Assay for Modulators of Hemoglobin Beta Chain Splicing at IVS2 654 locus (AID 910);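 note: HeLa cells stably carrying EGFP split by mutant beta-globin IVS2-654 intron; per-well total GFP intensity by laser scanning cytometry after 2-day treatment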
Summary of the method: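 Readout: per-well total peak green fluorescence (488 nm ex, 500–520 nm em) from objects 5–250 µm, reflecting correct splicing of an EGFP-654 reporter. Compounds were applied for 2 days at 37 °C to overnight-plated HeLa EGFP-654 cells; controls were DMSO and 500 nM IVS2-654 PNA.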

[7] = Confirmation and Secondary Assay for Modulators of Hemoglobin Beta Chain Splicing at IVS2 705 locus (AID 930);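 note: HeLa cells stably expressing the EGFP-705 splicing reporter; GFP fluorescence per well restored by corrected splicing of the IVS2-705 intron in EGFP; series mostly up to about 46 µM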
Summary of the method: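 Fluorescence gain (488 nm laser, 500-520 nm PMT) reflects restored correct splicing of a mutant IVS2-705 intron inside EGFP in stably transfected HeLa cells after 2-day compound treatment.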

[8] = biological target: Ubiquitin carboxyl-terminal hydrolase 1 (Homo sapiens) (UniProt O94782); assay: Inhibitors of USP1/UAF1: Pilot qHTS (AID 504865);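 note: rhodamine fluorescence freed from ubiquitin-rhodamine substrate followed over time; top concentration of the series differs between compounds; nearly all actives have a fitted effect of over 35% in size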
Sequence of Ubiquitin carboxyl-terminal hydrolase 1 (Homo sapiens) (O94782 whole entry, looked up): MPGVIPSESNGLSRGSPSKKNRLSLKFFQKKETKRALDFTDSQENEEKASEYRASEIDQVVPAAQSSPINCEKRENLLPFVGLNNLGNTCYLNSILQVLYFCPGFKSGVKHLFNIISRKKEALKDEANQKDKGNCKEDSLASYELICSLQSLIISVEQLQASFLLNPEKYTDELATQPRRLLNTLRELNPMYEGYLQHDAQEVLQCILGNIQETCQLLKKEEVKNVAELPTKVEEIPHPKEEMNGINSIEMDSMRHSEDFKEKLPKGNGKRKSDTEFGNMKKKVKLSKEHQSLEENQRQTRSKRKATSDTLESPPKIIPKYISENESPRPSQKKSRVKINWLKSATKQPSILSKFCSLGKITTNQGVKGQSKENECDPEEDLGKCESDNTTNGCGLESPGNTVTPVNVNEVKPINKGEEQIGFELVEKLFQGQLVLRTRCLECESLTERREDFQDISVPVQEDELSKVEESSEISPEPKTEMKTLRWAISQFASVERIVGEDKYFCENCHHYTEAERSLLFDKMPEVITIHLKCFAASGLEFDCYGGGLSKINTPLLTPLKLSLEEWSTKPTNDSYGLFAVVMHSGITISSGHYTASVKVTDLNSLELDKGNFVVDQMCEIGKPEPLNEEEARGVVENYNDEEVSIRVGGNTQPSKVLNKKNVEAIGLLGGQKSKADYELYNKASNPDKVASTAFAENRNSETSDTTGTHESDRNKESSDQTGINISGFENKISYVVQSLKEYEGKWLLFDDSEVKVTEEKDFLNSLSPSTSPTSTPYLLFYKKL
Summary of the method: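 Deubiquitinase activity followed as kinetic rhodamine fluorescence release from 150 nM Ub-Rho. 1 nM USP1/UAF1 with compound, after 15 min room-temperature preincubation, in HEPES pH 7.8 buffer containing TCEP, EDTA, BSA and Tween-20.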

[9] = tested on: HIV-1 nucleocapsid protein NCp7 (binding to TG oligonucleotide); assay: HIV Nucleocapsid (AID 346; call rule not given here;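 note: potency is the fitted concentration of half-maximal effect; potency is for inhibitors that block NC binding and lower polarization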); settings: HIV-1 NC / fluorescein-TGTGTGTG probe, fluorescence polarization
Summary of the method: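 10 nM TG4xF probe with 100 nM nucleocapsid protein in high-salt Hepes pH 7.5 (250mM NaCl) containing 1uM ZnCl2 and reducing agents. Compound inhibition of binding was read as fluorescein polarization after 1 hr at room temperature.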

[10] = qHTS Assay for Inhibitors of Fructose-1,6-bisphosphate Aldolase from Giardia Lamblia: Giardia lamblia growth inhibition (AID 2785); note: nearly all actives have a fitted effect of over 70% in size
Summary of the method: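 Whole-parasite growth test: Giardia WB trophozoites in TYI-S-33 (pH 7.0), 100 per well, incubated 48 h at 37C with compound. ATP content was read by ATPlite luminescence.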

[11] = qHTS Assay for Inhibitors of Fructose-1,6-bisphosphate Aldolase from Giardia Lamblia: Mammalian cellular toxicity (AID 2786);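 note: compound exposure lasted 48 h before reading; nearly all actives have a fitted effect of over 60% in size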
Summary of the method: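 Mammalian cytotoxicity surrogate: Chinese hamster ovary cells exposed to compound for 48 h at 37 °C. Cellular ATP then measured with ATPlite reagent, 20 min incubation.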

[12] = biological target: Fructose-bisphosphate aldolase (Giardia intestinalis (strain ATCC 50803 / WB clone C6)) (UniProt A8B2U2); assay: qHTS Assay for Inhibitors of Fructose-1,6-bisphosphate Aldolase from Giardia Lamblia: Primary screen confirmation (AID 2787);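 note: aldolase product measured through coupled diaphorase step turning resazurin into fluorescent resorufin; series mostly up to about 58 µM; nearly all actives have a fitted effect of over 45% in size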
Sequence of Fructose-bisphosphate aldolase (Giardia intestinalis (strain ATCC 50803 / WB clone C6)) (A8B2U2 whole entry, looked up): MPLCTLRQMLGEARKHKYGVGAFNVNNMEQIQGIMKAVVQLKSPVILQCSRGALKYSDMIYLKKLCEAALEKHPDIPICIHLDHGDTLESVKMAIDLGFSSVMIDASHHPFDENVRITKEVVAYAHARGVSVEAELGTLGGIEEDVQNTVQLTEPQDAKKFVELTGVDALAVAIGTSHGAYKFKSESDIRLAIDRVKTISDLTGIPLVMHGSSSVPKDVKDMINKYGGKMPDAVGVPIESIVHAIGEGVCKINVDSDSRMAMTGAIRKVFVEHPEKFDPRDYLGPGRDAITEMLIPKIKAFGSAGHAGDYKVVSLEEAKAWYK
Summary of the method: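 FBPA (40 nM in enzyme reagent, with 30 uM ZnCl2) was preincubated 10 min at RT with compound up to 57.5 uM final. Substrate plus coupled detection system was then added, and fluorescence (525/598 nm) was read after 20 min at RT.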

[13] = biological target: Fructose-bisphosphate aldolase A (Oryctolagus cuniculus) (UniProt P00883); assay: qHTS Assay for Inhibitors of Fructose-1,6-bisphosphate Aldolase from Giardia Lamblia: Rabbit FBPA Selectivity (AID 2794); note: nearly all actives have a fitted effect of over 60% in size
Sequence of Fructose-bisphosphate aldolase A (Oryctolagus cuniculus) (P00883 whole entry, looked up): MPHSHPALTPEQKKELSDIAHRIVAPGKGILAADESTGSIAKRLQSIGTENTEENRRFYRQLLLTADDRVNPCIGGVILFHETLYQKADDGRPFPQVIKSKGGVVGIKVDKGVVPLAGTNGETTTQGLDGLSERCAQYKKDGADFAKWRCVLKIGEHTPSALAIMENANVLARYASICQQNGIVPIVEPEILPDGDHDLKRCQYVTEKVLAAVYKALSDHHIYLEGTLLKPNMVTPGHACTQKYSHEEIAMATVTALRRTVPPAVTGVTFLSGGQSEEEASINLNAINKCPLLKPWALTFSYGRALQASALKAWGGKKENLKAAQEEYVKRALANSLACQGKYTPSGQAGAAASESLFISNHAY
Summary of the method: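 Room-temperature coupled fluorescence assay using rabbit aldolase. Steps: coupling enzymes, compound (up to 57.5 uM final), 10 min; substrate plus detection reagent, 20 min; read 525/598 nm.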

[14] = qHTS Assay for Inhibitors of Fructose-1,6-bisphosphate Aldolase from Giardia Lamblia: Coupling assay counterscreen confirmation (AID 2795); note: nearly all actives have a fitted effect of over 55% in size
Summary of the method: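 Primary-screen hits were tested against the coupling system alone (GAPDH-based, glyceraldehyde-3-phosphate), without aldolase. Compounds at up to 57.5 uM final were preincubated 10 min at RT with coupling enzymes, then substrate/detection mix (AmpLite Red) was added for 20 min at RT; fluorescence read at 525/598 nm.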

For `Nc1cc(Cl)cc(C(=O)O)c1Cl`, the Potency [1] was “inactive”.
In the case of `CCCCOC(C)=O`, the Potency [2] is reported as “inactive” and the outcome [3] is reported as “inactive”.
For `Nc1cc(Cl)cc(Cl)c1`, the Potency [1] was “inactive”, the outcome [3] was “inactive” and the activation [4] was -0.351%.
With `CC(=O)NNc1ccccc1` the Potency [1] was “inactive”, the activation [5] was 7.34% and the outcome [3] was “inactive”.
In the case of `O=[N+]([O-])c1ccc2c3c(cccc13)CC2`, the Potency [1] is reported as “inactive” and the outcome [3] is reported as “inactive”.
In the case of `OCCOCCO`, the Potency [2] is reported as “inactive” and the activation [4] is reported as -2.87%.
`c1ccc(Nc2ccc(Nc3ccccc3)cc2)cc1` gave an activation [4] of -1.54%.
With `CCN(CC)N=O` the activation [4] was -2.25%.
For `O=[N+]([O-])c1ccc(O)c([N+](=O)[O-])c1`, the outcome [6] was “inactive”, the outcome [7] was “inactive” and the Potency [8] was “inactive”.
With `COP(=S)(OC)SCn1nnc2ccccc2c1=O` the outcome [6] was “inactive”, the outcome [7] was “inactive” and the Potency [8] was “inactive”.
In the case of `COCCn1c(=O)cnc2cnc(N3CCN(C)CC3)nc21`, the Potency [9] is reported as > 20 µM.
With `COc1ccc(CNCCc2c[nH]c3ccccc23)cc1OC` the activity change, negative = inhibition [10] was 0.258% [at 10.4 µM], the outcome [11] was “inactive” and the outcome [12] was “inactive”. For the same compound, the outcome [13] was “inactive” and the outcome [14] was “inactive”.
With `O=C(NC(=S)N1C[C@H]2C[C@H](C1)c1cccc(=O)n1C2)c1ccc(F)cc1` the outcome [10] was “inactive”, the outcome [11] was “inactive” and the outcome [12] was “inactive”. For the same compound, the outcome [13] was “inactive” and the outcome [14] was “inactive”.
With `COc1ccc(-n2c(=O)c(CCc3ccccc3)nc3cncnc32)cc1` the Potency [9] was > 20 µM.
With `CN(C)c1ccc(N=Nc2ccccc2)cc1` the outcome [3] was “inactive” and the activation [4] was -4.32%.
In the case of `COc1ccccc1CN1CCN(C(=O)Cc2ccccc2)CC1`, the outcome [10] is reported as “inactive”, the outcome [11] is reported as “inactive” and the outcome [12] is reported as “inactive”. For the same compound, the outcome [13] was “inactive” and the outcome [14] was “inactive”.
